This assay in a line: compounds quenching or enhancing NS3h-DNA Cy5 signal – biochemical, ChemBridge library, Cy5-DNA-NS3h complex, artefact control for HCV NS3 helicase inhibitor project, confirmation (AID 720489).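 Note: ratio of compound fluorescence to mean of negative controls so 1 means no interference.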 The settings on record: Cy5-dT15 DNA/NS3h fluorescence interference counterscreen; at 100 µM.

The list shows a part of the results. Unmarked numbers belong to inactive results.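 Rule for the calls: active = fluorescence interference ratio at or below 0.8 quencher or at or above a set limitenhancer; inactive = the rest.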

`CCOc1cc(C=C2C(=O)NC(=O)NC2=O)cc(Br)c1OCCOc1ccccc1C`: the fluorescence interference ratio was 0.809.

The record behind these values is PubChem BioAssay AID720489 (Milwaukee Institute for Drug Discovery, 2013).
